# From the supplement of paper PMC4894684
# Counter-ions that a name gives are not always drawn. ± gives the standard deviation of the averaged measurements.
# Tested on: Toxoplasma gondii RH (in HFF)
# Assay: parasite growth relative to the screen mean (all compounds = 100%); higher = less inhibition of parasite growth
# Conditions: 5 µM; 72 h; oxygen 21 %
# Summary of the method: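 Library compounds (10 mM DMSO stocks) were pin-transferred to 5 µM final onto confluent human foreskin fibroblasts in 96-well plates, then infected within 2 h with RH β-Gal–GFP Toxoplasma (MOI 1:5) and grown 72 h at 21% O2. Parasite number came from a CPRG β-Gal assay against in-plate standard curves. Growth is expressed relative to the screen mean (all compounds = 100%), averaged over two screens. Uninfected host-cell viability was checked by CellTiter-Blue.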
row,SMILES,parasite growth
1,CO[C@]12C[C@@H](COC(=O)c3cncc(Br)c3)CN(C)[C@@H]1Cc1cn(C)c3cccc2c13 [Nicergoline],126 ± 5.7%
2,CC(N)Cc1c[nH]c2ccc(OCc3cccs3)cc12 (stereo not drawn) [BW 723C86 hydrochloride],133 ± 3.8%
3,O=C1Nc2ccccc2C2(CCN(CCc3ccc(C(F)(F)F)cc3)CC2)O1,99.9 ± 20%
4,O=C(O)c1nn(Cc2ccc(Cl)cc2Cl)c2ccccc12 [Lonidamine],77.9 ± 20%
5,CC(C)[C@@]1(NC(=O)[C@@H]2C[C@@H]3c4cccc5[nH]cc(c45)C[C@H]3N(C)C2)O[C@@]2(O)[C@@H]3CCCN3C(=O)[C@H](Cc3ccccc3)N2C1=O [Dihydroergocristine mesylate],8.76 ± 1.6%
6,NCC(O)c1ccc(O)cc1 (stereo not drawn) [Octopamine hydrochloride],76.6 ± 12%
7,CC[C@@]1(O)C(=O)OCc2c1cc1n(c2=O)Cc2cc3ccccc3nc2-1 [Camptothecin],181 ± 36%
8,C#CCOC(=O)C1=CCCN(C)C1 [Arecaidine propargyl ester tosylate],137 ± 4.5%
9,CN1C(=O)CCS(=O)(=O)C1c1ccc(Cl)cc1 (stereo not drawn) [Chlormezanone],145 ± 22%
10,c1ccc2nc(N3CCNCC3)ccc2c1 [Quipazine dimaleate],115 ± 8.3%
11,c1ccc(CCCCN2CCC(c3ccccc3)CC2)cc1 [4-PPBP maleate],82.8 ± 5.3%
12,CC(C)(c1ccc(OCC2CO2)cc1)c1ccc(OCC2CO2)cc1 (stereo not drawn),157 ± 30%
13,O=c1[nH]c2ccccc2n1CCCN1CCC(n2c(=O)[nH]c3cc(Cl)ccc32)CC1 [Domperidone],129 ± 11%
